# The entries come from a sample that favours hits as a whole.
# NPSR antag = neuropeptide S receptor (human) antagonism, cAMP. CHO-NPSR cells, cAMP TR-FRET, antagonist mode. Potency, µM (titrated, usually from 38.3 µM), for the others: top-dose activity change, negative = inhibition, most hits filed as inhibitors. actives 1% (n = 220,000); note: nearly all actives have a fitted effect of over 50% in size
# Target sequence (Q6W5P4 whole entry, looked up): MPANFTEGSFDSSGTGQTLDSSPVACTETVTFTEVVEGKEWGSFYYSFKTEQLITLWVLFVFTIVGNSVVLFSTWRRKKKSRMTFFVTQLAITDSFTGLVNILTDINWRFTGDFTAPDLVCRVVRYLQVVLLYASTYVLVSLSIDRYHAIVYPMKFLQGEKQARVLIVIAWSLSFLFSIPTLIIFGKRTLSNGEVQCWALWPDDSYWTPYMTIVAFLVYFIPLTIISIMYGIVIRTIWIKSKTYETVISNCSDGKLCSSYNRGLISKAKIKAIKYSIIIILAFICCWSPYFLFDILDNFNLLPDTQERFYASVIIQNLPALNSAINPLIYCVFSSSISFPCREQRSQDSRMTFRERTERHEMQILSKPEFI
# ERK EGF block = blocks ERK signaling stimulated by EGF; HEK293-V1b, EGF-stimulated phospho-ERK AlphaScreen; Potency, µM (top dose mostly 11.5 µM), for inactives: top-dose activity change, negative = inhibition, hits mostly inhibitors; actives 0.41% (n = 130,000); AID 1454;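 note: plate controls were stimulated vehicle wells for no effect and unstimulated vehicle basal for full effect; nearly all actives have a fitted effect of over 55% in size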
#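 Homogeneous cell-based phospho-ERK assay: HEK293/V1b cells in 1% FBS, compound 30 min then EGF 5 min, AlphaScreen luminescence. Activity normalized between DMSO and 25 nM EGF controls; AC50 from Hill modelling.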
# Active calls of the source: *; ? = inconclusive; . = no result given; ! = a repeat was not active; [ ] = another dose, or the depositor's remark. Calls come from the whole dose curve; as a rule, active = well fitted curve in the direction sought with a large enough effect; inconclusive = small, poorly fitted or top-dose-only effect, or another doubt; inactive = no such curve, though single readings can be large; an effect the other way counts as inactive or inconclusive. Unless noted, % is set by controls: 0 for no effect and ±100 for the full control effect; potency is the fitted concentration of half-maximal effect.
SMILES,NPSR antag,ERK EGF block
COC(=O)[C@H]1O[C@@H](c2cc(OC)c(C)c(OC)c2O)[C@H](C)[C@@H](O)[C@H]1C,.,-12%
O=C(NCc1cccnc1)c1ccc(-c2ccc(Cl)cc2)o1,-17%,12%
COc1cc(CCNC(C)=O)c(C(=O)/C=C/c2cccc(OC)c2OC)cc1OC,.,-9%
COC(=O)N1C(c2ccccc2)=Cc2ccccc2C1C1(C(=O)OC)CCCC1=O (configuration not stated),.,-6%
Cc1cccc(C)c1Nc1oc(-c2ccccc2)nc1-c1ccccc1F,.,-13%
Cn1nc(-c2ccc(Cl)cc2)c2cc(C(=O)NCCCN3CCCC3)sc21,10µM*,.
Cc1ccc(C(O)(C(=O)NN(C(=O)c2ccccc2)c2ccccc2)c2ccc(C)cc2)cc1,-29%,-6%
Cc1cc(N/N=C/c2ccc(Cl)cc2Cl)nc(NCc2ccccc2)n1,?,-3%
CCN1C(=O)C2(C(C(=O)c3cc4ccccc4o3)=C(O)C(=O)N2CCCN2CCOCC2)c2ccccc21 (configuration not stated),7.9µM*,-14%[57.5 µM]
COc1ccc2nc3c(cc2c1)Cc1ccccc1-3,.,13%
Cc1ccc(O)c(C(=O)c2cc(C#N)c(=O)n(Cc3ccccc3)c2)c1,-24%,0%
CCCCCCCCCCCCCCC[C@@H](O)[C@H](CO)NC(=O)CCCCCCC,.,1%
NC(=NCCCCCCN=C(N)/N=C(\N)Nc1ccc(Cl)cc1)/N=C(\N)Nc1ccc(Cl)cc1,.,22µM*!
O=C(N/N=C/c1ccc(OCc2ccc(F)cc2)cc1)c1ccccc1,-5%,3%
COc1ccccc1C(C[N+](=O)[O-])c1c(N)n(C)c(=O)n(C)c1=O (configuration not stated),10µM*,9%[57.5 µM]
CC[C@H](C)[C@@H](NC(=O)O[C@@H]1C(=O)c2ccc(OC)cc2O[C@H]1c1cccc(C(F)(F)F)c1)C(=O)OC,.,-4%
CC(=O)c1cccc(NC(=O)c2csc3c2CCCCC3)c1,-35%,-13%
CC(C)(C)c1ccc(CN2N=Nc3ccccc3S2(=O)=O)cc1,10µM*,.
COC(=O)C/C=C/[C@@H](C)[C@H](OC)c1c(Br)ccc2c1OCO2,.,-8%
C[N+]1(C)C2CCC1CC(OC(=O)C(O)c1ccccc1)C2 (configuration not stated),.,10%
COc1ccccc1N1CCN(/N=C/C=C\c2ccco2)CC1,-13%[46.1 µM],.
COc1cc2ncnc(NCc3ccccc3C)c2cc1OC,-14%[46.1 µM],.
CCOc1cc(/C=C\[N+](=O)[O-])ccc1OCC(=O)Nc1ccccc1C,4µM*,.
O=C(COc1ccc(Cl)cc1Cl)NC(=S)Nc1ccc(CN2CCOCC2)cc1,-2%,20µM*
CC(=O)OCC(=O)[C@@]1(O)CC[C@@H]2[C@H]3CCC4=CC(=O)CC[C@]4(C)[C@]3(F)[C@@H](O)C[C@@]21C,.,-6%[25.7 µM]
SMILES,NPSR antag,ERK EGF block
O=C(N/N=C/c1cccnc1)c1ccccc1OCc1cccc(Br)c1,-37%,1%
O=[N+]([O-])c1c(Nc2ccccn2)cc(Cl)c2nonc12,10µM*,14µM*
CCCCC/C=C\C/C=C\C/C=C\CCCCCCC(=O)NCC(=O)O,.,-6%
N#Cc1c(N(CCO)CCO)nc(N)c2c(N)nc3c(c12)CC(=O)N3CC1CCCO1 (configuration not stated),2%[7.67 µM],-8%[57.5 µM]
Oc1cc2c(cc1O)C1c3ccc(O)c(O)c3OCC1(O)C2 (configuration not stated),43%,11µM*!
C/C(=C\C[Si](C)(C)C)CC[C@H](O)C1=CCCCC1=O,.,4%
O=C(Nc1ccc2nc(-c3ccco3)c(-c3ccco3)nc2c1)N1CCCCCC1,10µM*,.
Cc1nc(NCc2ccccc2)c2nc(-c3ccccc3)n(CCN3CCOCC3)c2n1,.,-1%
CCC1(O)CC2CN(CCc3c([nH]c4ccccc34)[C@@](C(=O)OC)(c3cc4c(cc3OC)N(C)C3[C@]45CCN4CC=C[C@@](CC)([C@@H](OC(C)=O)[C@]3(O)C(=O)OC)[C@H]45)C2)C1 (some centres not stated),?,15%
N#Cc1c(NC(=O)c2ccccc2Cl)n(Cc2ccccc2)c2nc3ccccc3nc12,-9%,7%
COc1ccc(CNc2ncnc3c2[nH]c2cc(OC)c(OC)cc23)cc1,-35%,-6%[57.5 µM]
COc1cccc(CNc2cccc(C(F)(F)F)c2)c1O,-14%,2%
Cc1c(NC2=CC(=O)CC(C)(C)C2)ccc([N+](=O)[O-])c1C,2%,-4%
Cc1cccc(N2CCN(C(=S)c3ccc([N+](=O)[O-])cc3)CC2)c1,-4%,18µM*
COc1cccc(Cn2c(=O)c(-c3cccc(Cl)c3)nc3cncnc32)c1,.,-2%
CCC(=O)O[C@]1(C(=O)CCl)[C@@H](C)C[C@H]2[C@@H]3CCC4=CC(=O)C=C[C@]4(C)[C@@]3(F)[C@@H](O)C[C@@]21C,2µM*,-16%[57.5 µM]
CCOc1ccc2[nH]c3c(N4CCc5ccccc5C4)ncnc3c2c1,?,32µM*
COc1ccc(NC(=O)/C(Cl)=C(/Cl)S(=O)(=O)Cc2ccccc2)cn1,5µM*,.
C=C1C2CC[C@]3(CCC4[C@@]5(C)CCC[C@@]4(CN(CCO)C5)[C@@H]3C2)[C@@H]1O (some centres not stated),.,-12%
CCOC(=O)N1CCN(c2cc(NCCO)c([N+](=O)[O-])c3nonc23)CC1,-6%,0%
O=C1C(=C(O)c2ccccc2)C(=O)c2ccccc21,-13%[46.1 µM],.
COc1cc2ncnc(NCc3ccccc3Cl)c2cc1OC,-32%,1.3µM*
C=C(C(=O)c1ccccc1)C(c1ccccc1)C(C)C(=O)c1ccccc1 (configuration not stated),?,-7%
Cc1c(Cl)sn(-c2ccc(Cl)cc2)c1=O,2.5µM*,-2%
N#C/C(=C/c1ccc(N2CCCCCC2)o1)c1ccc(Cl)cc1,10µM*,.
SMILES,NPSR antag,ERK EGF block
Cc1ccc2ncnc(Nc3ccccc3)c2c1,-4%,3.5µM*
Cc1ccc2oc(-c3cccc(NC(=S)NC(=O)c4cccs4)c3)nc2c1,-25%,-12%
COc1cc2c(C=O)c3c4c(cc(OC)c(OC)c4c2cc1OC)CCN3C,.,-4%
C=CCC(C)(O)c1cccc(Br)c1 (configuration not stated),.,-10%
O=C1c2ccccc2C(=O)c2c1oc(C(F)(F)F)c2C(=O)c1ccccc1,5µM*,.
CN(C(=O)COC(=O)c1n[nH]c2ccccc12)c1ccccc1,-5%,-9%
CCOc1ccc(-n2nc3ccc(NC(=O)c4ccc5c(c4)OCCO5)cc3n2)cc1,10µM*,?
Cc1ccc(-n2c(Cl)c(Cl)nc(Cl)c2=O)cc1,10µM*,?
COc1ccc(CCNC(=O)c2c([S-])n(-c3ccc(C)cc3)c3cccc[n+]23)cc1,-42%,-7%[57.5 µM]
COc1ccc(Oc2ncc3nc(-c4ccccc4)c(=O)n(Cc4cccs4)c3n2)cc1,.,5%

# Compound activity deposited in PubChem by National Center for Advancing Translational Sciences (NCATS).
